The AC50 is the midpoint of the concentration-response curve, whichever way the signal moves.

Experimental findings from PubChem BioAssay (EPA / NIEHS) are described below.

Inconclusive results are not listed. Calls of active or inactive are those of the source. How the source made its calls, unless noted: active means hit-call score of the fitted dose curve at least 0.9, where 1 is the maximum; inactive means score below 0.9.

Assay [1] can be described thus: BSK_4H_Eotaxin3: BioMAP Diversity Plus: 4H Assay for Eotaxin 3 Biomarker Activity (AID 2283000).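 Further: CCL26 protein level quantified by ELISA in parallel with SRB cytotoxicity check.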 Particulars: primary human endothelial cells (HUVEC); actives raise or lower the signal. In short, it runs like this: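 Chemicals were added to human umbilical vein endothelium cultures, and Eotaxin-3 was quantified by ELISA at 24 h. Values were derived by bidirectional fitting with DMSO serving as negative control and activity baseline.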

The target in assay [2] is human Peroxisome Proliferator-activated Receptor alpha (PPARa), PPARA (gene 5465) (UniProt Q07869). Put plainly: ATG_PPARa_TRANS: Attagene TRANS-FACTORIAL HepG2 Assay for human Peroxisome Proliferator-activated Receptor alpha (PPARa) (AID 2283001; active means hit-call score of the fitted dose curve at least 0.9, where 1 is the maximum). The method, boiled down: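 Measures transcriptional activity of an exogenous chimeric PPARa-Gal4 protein in transiently transfected HepG2 cells after 24 h dosing. Reporter mRNA quantified via RT-PCR and capillary electrophoresis; DMSO served as negative control.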
Chain of human Peroxisome Proliferator-activated Receptor alpha (PPARa), PPARA (gene 5465) (Q07869 whole entry, looked up, the tested form may be a part): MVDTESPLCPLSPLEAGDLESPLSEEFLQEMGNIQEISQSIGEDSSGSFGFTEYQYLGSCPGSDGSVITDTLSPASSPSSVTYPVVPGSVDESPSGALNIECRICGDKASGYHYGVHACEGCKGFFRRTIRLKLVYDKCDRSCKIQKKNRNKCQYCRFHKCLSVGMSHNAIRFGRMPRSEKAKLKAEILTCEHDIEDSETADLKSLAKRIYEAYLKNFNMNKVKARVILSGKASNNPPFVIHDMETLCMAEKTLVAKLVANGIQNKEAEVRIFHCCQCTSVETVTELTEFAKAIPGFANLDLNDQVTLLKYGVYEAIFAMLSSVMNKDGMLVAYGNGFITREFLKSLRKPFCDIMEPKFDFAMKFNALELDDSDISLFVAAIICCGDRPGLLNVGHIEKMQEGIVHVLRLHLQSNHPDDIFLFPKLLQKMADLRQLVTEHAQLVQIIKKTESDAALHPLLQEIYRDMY

The target in assay [3] is human Peroxisome Proliferator-activated Receptor delta (PPARd), PPARD (gene 5467) (UniProt Q03181). Description: ATG_PPARd_TRANS: Attagene TRANS-FACTORIAL HepG2 Assay for human Peroxisome Proliferator-activated Receptor delta (PPARd) (AID 2283002; active means hit-call score of the fitted dose curve at least 0.9, where 1 is the maximum). In short, it runs like this: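 Fluorescence from capillary electrophoresis of labelled RT-PCR reporter fragments gives the signal; DMSO sets baseline. Cells: HepG2 transiently carrying GAL4-UAS reporter units plus chimeric nuclear receptor-Gal4 proteins, exposed to chemicals for 24 h.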
Chain of human Peroxisome Proliferator-activated Receptor delta (PPARd), PPARD (gene 5467) (Q03181 whole entry, looked up, the tested form may be a part): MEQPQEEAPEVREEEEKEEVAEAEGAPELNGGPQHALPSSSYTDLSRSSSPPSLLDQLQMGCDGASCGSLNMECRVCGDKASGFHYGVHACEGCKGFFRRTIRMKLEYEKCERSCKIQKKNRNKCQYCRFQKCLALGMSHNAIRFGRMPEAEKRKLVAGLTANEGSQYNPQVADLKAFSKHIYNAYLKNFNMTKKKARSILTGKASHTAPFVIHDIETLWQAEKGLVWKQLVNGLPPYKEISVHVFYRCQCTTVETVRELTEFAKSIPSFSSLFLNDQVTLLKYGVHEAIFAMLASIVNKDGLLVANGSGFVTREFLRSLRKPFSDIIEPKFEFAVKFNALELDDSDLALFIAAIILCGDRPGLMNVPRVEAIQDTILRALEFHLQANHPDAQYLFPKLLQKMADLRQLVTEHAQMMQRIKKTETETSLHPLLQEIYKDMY

Assay [4] is described as follows: BSK_3C_Proliferation: Cell Proliferation Assessment in the BioMAP Diversity Plus: 3C Assay (AID 2283006). To be noted: primary human endothelial cells (HUVEC). In short, it runs like this:
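Human umbilical vein endothelial cells were grown sub-confluent and exposed to chemical for 48 h, then fixed with 10% TCA and stained with 0.1% sulforhodamine B; absorbance at 560 nm gave relative cell number, fitted bidirectionally against DMSO baseline.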

In assay [5] the target is Peroxisome proliferator-activated receptor gamma (Homo sapiens) (UniProt P37231). Put plainly: ATG_PPARg_TRANS: Attagene TRANS-FACTORIAL HepG2 Assay for human Peroxisome Proliferator-activated Receptor-gamma (PPARg) (AID 2283007; active means hit-call score of the fitted dose curve at least 0.9, where 1 is the maximum). The method, boiled down: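 Chimeric NR-Gal4 transactivation is measured in transiently transfected HepG2 cells by reporter mRNA induction at 24 h. Detection uses RT-PCR with fluorescent labelling and capillary electrophoresis; DMSO defines baseline.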
Chain of Peroxisome proliferator-activated receptor gamma (Homo sapiens) (P37231 whole entry, looked up, the tested form may be a part): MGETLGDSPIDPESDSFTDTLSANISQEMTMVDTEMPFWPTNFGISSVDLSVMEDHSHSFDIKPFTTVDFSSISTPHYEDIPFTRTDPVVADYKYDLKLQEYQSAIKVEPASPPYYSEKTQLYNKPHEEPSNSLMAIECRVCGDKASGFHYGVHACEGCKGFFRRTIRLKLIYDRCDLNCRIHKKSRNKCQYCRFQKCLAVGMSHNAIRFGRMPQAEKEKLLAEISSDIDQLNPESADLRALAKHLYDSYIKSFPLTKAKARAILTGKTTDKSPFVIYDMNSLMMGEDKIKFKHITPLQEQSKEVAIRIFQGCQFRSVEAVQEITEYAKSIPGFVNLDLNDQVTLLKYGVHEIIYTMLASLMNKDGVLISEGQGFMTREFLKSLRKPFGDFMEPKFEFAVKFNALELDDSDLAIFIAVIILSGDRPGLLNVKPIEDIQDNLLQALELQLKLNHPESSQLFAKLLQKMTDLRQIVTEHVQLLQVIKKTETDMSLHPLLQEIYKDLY

Assay [6] addresses Nuclear receptor subfamily 1 group I member 2 (Homo sapiens) (UniProt O75469). Put plainly: ATG_PXR_TRANS: Attagene TRANS-FACTORIAL HepG2 Assay for human Pregnane X Receptor (PXR) (AID 2283008; active means hit-call score of the fitted dose curve at least 0.9, where 1 is the maximum). The method, boiled down: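 HepG2 cells transiently transfected with GAL4-UAS reporter units and PXR-Gal4 chimera, exposed 24 h. Reporter mRNA quantified by RT-PCR, fluorescent labelling, HpaI digestion and capillary electrophoresis; gain of signal vs DMSO.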

The target of assay [7] is Retinoic acid receptor RXR-alpha (Homo sapiens) (UniProt P19793). Put plainly: ATG_RXRa_TRANS: Attagene TRANS-FACTORIAL HepG2 Assay for human Retinoid X Receptor alpha (RXRa) (AID 2283012; active means hit-call score of the fitted dose curve at least 0.9, where 1 is the maximum). The method, boiled down:
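HepG2 cells transiently transfected with multiplexed GAL4-UAS reporter units and chimeric NR-GAL4 fusions, dosed 24 h. Reporter mRNA measured by RT-PCR, FAM labelling, HpaI digestion and capillary electrophoresis; gain-of-signal fitted relative to DMSO baseline.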

Assay [8] concerns the target human Retinoid X Receptor beta (RXRb), RXRB (gene 6257) (UniProt P28702). Put plainly: ATG_RXRb_TRANS: Attagene TRANS-FACTORIAL HepG2 Assay for human Retinoid X Receptor beta (RXRb) (AID 2283013; active means hit-call score of the fitted dose curve at least 0.9, where 1 is the maximum). In short, it runs like this: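 HepG2 cells transiently transfected with multiplexed reporter units driven by GAL4-UAS and exogenous chimeric NR-Gal4 proteins; treated 24 h. Reporter mRNA measured by RT-PCR, 6-FAM labelling and capillary electrophoresis; gain-of-signal fitted versus DMSO baseline.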

Read-out in assay [9]: E-selectin (Homo sapiens) (UniProt P16581)
Description: BSK_3C_Eselectin: BioMAP Diversity Plus: 3C Assay for Eselectin Biomarker Activity (AID 2283015).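 On outcome: cell surface E-selectin protein quantified by ELISA 24 h after dosing.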 Particulars: primary human endothelial cells (HUVEC); actives raise or lower the signal. The method, boiled down:
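ELISA read-out of E-selectin on endothelial monolayers after 24 h chemical treatment. Human umbilical vein primary cells served as the system, with DMSO defining baseline activity for bidirectional fitting.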

Read-out in assay [10]: Interleukin-1 alpha (IL1a), IL1A (gene 3552)
Put plainly: BSK_BE3C_IL1a: BioMAP Diversity Plus: BE3C Assay for Interleukin-1 alpha (IL1a) Biomarker Activity (AID 2283016). To be noted: primary human bronchial epithelial cells; actives raise or lower the signal. The method, boiled down:
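Human primary bronchial epithelial cells (BE3C system) were dosed with compound and IL-1a measured by ELISA 24 h later. Activity was fitted bidirectionally against DMSO baseline; cytotoxicity was tracked in parallel cultures by SRB total-protein staining.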

Read-out in assay [11]: Monocyte Chemoattractant Protein-1 (MCP1), CCL2 (gene 6347)
Description: BSK_3C_MCP1: BioMAP Diversity Plus: 3C Assay for Monocyte Chemoattractant Protein-1 (MCP1) Biomarker Activity (AID 2283017). To be noted: primary human endothelial cells (HUVEC); actives raise or lower the signal. In short, it runs like this:
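ELISA read-out of MCP-1 from human umbilical vein endothelial cell cultures harvested 24 h post-dosing. Gain or loss of signal was fitted relative to DMSO.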

Read-out in assay [12]: Monocyte Chemoattractant Protein-1 (MCP1), CCL2 (gene 6347)
Description: BSK_4H_MCP1: BioMAP Diversity Plus: 4H Assay for Monocyte Chemoattractant Protein-1 (MCP1) Biomarker Activity (AID 2283018). To be noted: primary human endothelial cells (HUVEC); actives raise or lower the signal. In short, it runs like this: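 Human umbilical vein endothelial cells (4H system) dosed with chemical; MCP-1 measured by ELISA 24 h after dosing. Bidirectional curve fitting against DMSO negative control as baseline; parallel SRB total-protein staining tracks overt cytotoxicity.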

Read-out in assay [13]: Human Leukocyte Antigen - DR isotype (HLADR), HLA-DRA (gene 3122)
Description: BSK_3C_HLADR: BioMAP Diversity Plus: 3C Assay for Human Leukocyte Antigen - DR isotype (HLADR) Biomarker Activity (AID 2283019). Particulars: primary human endothelial cells (HUVEC); actives raise or lower the signal. The method, boiled down: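 ELISA readout of surface HLA-DR on human umbilical vein endothelium, taken 24 h after chemical treatment. Gain- and loss-of-signal were both fitted relative to DMSO.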

For assay [14], the target named is human RAR-related Orphan Receptor beta (RORb), RORB (gene 6096) (UniProt Q92753). Put plainly: ATG_RORb_TRANS: Attagene TRANS-FACTORIAL HepG2 Assay for human RAR-related Orphan Receptor beta (RORb) (AID 2283010; active means hit-call score of the fitted dose curve at least 0.9, where 1 is the maximum). In short, it runs like this:
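HepG2 cells were transiently transfected with multiplexed GAL4-UAS reporter units expressing chimeric nuclear receptor–GAL4 proteins, then dosed for 24 h. Reporter mRNA was quantified by RT-PCR with fluorescent labelling and capillary electrophoresis; gain of signal was fitted relative to DMSO.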

Assay [15] addresses human RAR-related Orphan Receptor gamma (RORg), RORC (gene 6097) (UniProt P51449). Put plainly: ATG_RORg_TRANS: Attagene TRANS-FACTORIAL HepG2 Assay for human RAR-related Orphan Receptor gamma (RORg) (AID 2283011; active means hit-call score of the fitted dose curve at least 0.9, where 1 is the maximum). The method, boiled down:
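First, HepG2 liver cells were transfected with GAL4-UAS-driven reporter constructs and the RORg-Gal4 fusion. Next, they were treated with chemical for 24 h. Finally, reporter mRNA was quantified by RT-PCR and capillary electrophoresis, with upward activity fitted against DMSO.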

Assay [16] addresses human Thyroid Receptor alpha (THRa1), THRA (gene 7067) (UniProt P10827). Description: ATG_THRa1_TRANS: Attagene TRANS-FACTORIAL HepG2 Assay for human Thyroid Receptor alpha (THRa1) (AID 2283014; active means hit-call score of the fitted dose curve at least 0.9, where 1 is the maximum). In short, it runs like this:
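Reporter transcript induction, read by capillary electrophoresis of 6-FAM-labelled RT-PCR products, reflects activity of a transfected THRa1-Gal4 fusion in HepG2 liver cells. Cells were dosed for 24 h; activity was fitted in the positive direction against DMSO.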

Read-out in assay [17]: Intercellular Adhesion Molecule 1 (ICAM1), ICAM1 (gene 3383)
Put plainly: BSK_3C_ICAM1: BioMAP Diversity Plus: 3C Assay for Intercellular Adhesion Molecule 1 (ICAM1) Biomarker Activity (AID 2283003). Particulars: primary human endothelial cells (HUVEC); actives raise or lower the signal. In short, it runs like this:
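Primary human umbilical vein endothelial cells in the BioMAP 3C system were exposed to chemicals for 24 h, then ICAM-1 was quantified by ELISA. Activity was fitted bidirectionally against the DMSO negative control baseline.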

Assay [18] has as its target human Retinoic Acid Receptor gamma (RARg), RARG (gene 5916) (UniProt P13631). Description: ATG_RARg_TRANS: Attagene TRANS-FACTORIAL HepG2 Assay for human Retinoic Acid Receptor gamma (RARg) (AID 2283009; active means hit-call score of the fitted dose curve at least 0.9, where 1 is the maximum). The method, boiled down: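 HepG2 cells transiently transfected with multiplexed reporter units expressing chimeric RARg-GAL4 and GAL4-UAS-driven reporters; 24 h compound exposure. Reporter mRNA quantified by RT-PCR with fluorescent labelling and capillary electrophoresis; gain-of-signal fitted relative to DMSO baseline.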

Assay [19] has as its target human Retinoic Acid Receptor beta (RARb), RARB (gene 5915) (UniProt P10826). Description: ATG_RARb_TRANS: Attagene TRANS-FACTORIAL HepG2 Assay for human Retinoic Acid Receptor beta (AID 2283004; active means hit-call score of the fitted dose curve at least 0.9, where 1 is the maximum). The method, boiled down: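 Transient transfection of HepG2 with multiple reporter units → chemical dosing, 24 h → total RNA isolation → RT with oligo(dT) → reporter-specific PCR, 6-FAM primer extension, HpaI digest → capillary electrophoresis. Positive direction vs DMSO control.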

Assay [20] concerns the target Retinoic acid receptor alpha (Homo sapiens) (UniProt P10276). Description: ATG_RARa_TRANS: Attagene TRANS-FACTORIAL HepG2 Assay for human Retinoic Acid Receptor alpha (RARa) (AID 2283005; active means hit-call score of the fitted dose curve at least 0.9, where 1 is the maximum). In short, it runs like this:
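HepG2 transiently transfected with multiplex GAL4-UAS reporter units including a human RARa–GAL4 chimera; 24 h compound exposure. Reporter mRNA quantified by RT-PCR, 6-FAM labeling and capillary electrophoresis; gain of signal versus DMSO.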

Chain of E-selectin (Homo sapiens) (P16581 whole entry, looked up): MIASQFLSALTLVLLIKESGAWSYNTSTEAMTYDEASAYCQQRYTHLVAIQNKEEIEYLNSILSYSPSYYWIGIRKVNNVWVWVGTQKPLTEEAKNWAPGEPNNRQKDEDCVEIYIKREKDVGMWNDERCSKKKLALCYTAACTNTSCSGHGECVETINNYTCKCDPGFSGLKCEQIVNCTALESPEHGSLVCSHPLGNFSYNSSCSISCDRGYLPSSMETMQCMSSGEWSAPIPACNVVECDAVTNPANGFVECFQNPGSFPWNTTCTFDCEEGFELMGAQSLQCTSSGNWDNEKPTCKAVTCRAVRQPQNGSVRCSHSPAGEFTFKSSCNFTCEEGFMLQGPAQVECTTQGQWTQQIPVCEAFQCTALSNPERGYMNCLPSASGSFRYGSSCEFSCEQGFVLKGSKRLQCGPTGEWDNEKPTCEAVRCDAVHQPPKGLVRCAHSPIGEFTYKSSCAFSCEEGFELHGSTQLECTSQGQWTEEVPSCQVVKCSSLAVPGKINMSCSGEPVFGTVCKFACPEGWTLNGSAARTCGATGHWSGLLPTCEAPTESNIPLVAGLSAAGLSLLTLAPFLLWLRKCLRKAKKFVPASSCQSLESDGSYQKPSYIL
Chain of human Retinoid X Receptor beta (RXRb), RXRB (gene 6257) (P28702 whole entry, looked up, the tested form may be a part): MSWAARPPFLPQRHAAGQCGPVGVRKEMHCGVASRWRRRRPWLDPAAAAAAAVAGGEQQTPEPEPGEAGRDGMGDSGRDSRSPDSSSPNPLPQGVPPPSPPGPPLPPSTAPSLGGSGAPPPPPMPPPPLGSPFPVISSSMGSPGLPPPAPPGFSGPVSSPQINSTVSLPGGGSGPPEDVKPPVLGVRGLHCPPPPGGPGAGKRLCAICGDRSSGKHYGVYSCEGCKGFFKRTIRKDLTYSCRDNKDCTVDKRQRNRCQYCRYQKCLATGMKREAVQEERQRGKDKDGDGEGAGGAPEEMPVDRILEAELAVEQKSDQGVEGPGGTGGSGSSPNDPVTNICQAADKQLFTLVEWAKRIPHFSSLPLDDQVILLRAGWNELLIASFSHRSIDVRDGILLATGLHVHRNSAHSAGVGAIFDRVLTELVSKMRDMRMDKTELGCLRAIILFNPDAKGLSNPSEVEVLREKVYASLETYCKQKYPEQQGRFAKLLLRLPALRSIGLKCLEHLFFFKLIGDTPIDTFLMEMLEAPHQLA
Chain of human RAR-related Orphan Receptor beta (RORb), RORB (gene 6096) (Q92753 whole entry, looked up, the tested form may be a part): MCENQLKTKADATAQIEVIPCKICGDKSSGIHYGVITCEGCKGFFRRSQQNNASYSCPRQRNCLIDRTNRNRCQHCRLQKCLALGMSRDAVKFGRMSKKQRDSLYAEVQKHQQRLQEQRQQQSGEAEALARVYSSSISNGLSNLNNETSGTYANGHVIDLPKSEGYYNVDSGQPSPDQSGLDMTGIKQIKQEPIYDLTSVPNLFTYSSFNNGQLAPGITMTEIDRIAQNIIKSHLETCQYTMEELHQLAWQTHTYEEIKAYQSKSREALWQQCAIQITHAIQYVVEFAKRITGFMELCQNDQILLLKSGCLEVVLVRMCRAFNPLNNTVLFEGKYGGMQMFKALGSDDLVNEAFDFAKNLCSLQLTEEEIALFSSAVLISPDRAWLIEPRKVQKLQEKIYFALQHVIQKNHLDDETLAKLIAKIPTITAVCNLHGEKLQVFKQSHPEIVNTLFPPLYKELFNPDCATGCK
Chain of Retinoic acid receptor RXR-alpha (Homo sapiens) (P19793 whole entry, looked up, the tested form may be a part): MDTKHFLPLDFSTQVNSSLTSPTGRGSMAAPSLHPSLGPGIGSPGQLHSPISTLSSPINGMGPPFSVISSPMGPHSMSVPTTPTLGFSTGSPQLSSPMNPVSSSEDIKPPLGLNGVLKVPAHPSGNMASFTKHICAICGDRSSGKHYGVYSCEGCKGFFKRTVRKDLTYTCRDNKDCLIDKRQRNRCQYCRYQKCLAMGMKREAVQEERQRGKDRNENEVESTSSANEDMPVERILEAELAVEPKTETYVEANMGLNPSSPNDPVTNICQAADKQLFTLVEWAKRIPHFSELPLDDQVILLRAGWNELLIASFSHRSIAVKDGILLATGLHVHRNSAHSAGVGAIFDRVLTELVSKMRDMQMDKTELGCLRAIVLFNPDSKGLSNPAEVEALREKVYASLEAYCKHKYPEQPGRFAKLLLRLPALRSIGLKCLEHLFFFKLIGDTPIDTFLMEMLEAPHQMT
Chain of Nuclear receptor subfamily 1 group I member 2 (Homo sapiens) (O75469 whole entry, looked up, the tested form may be a part): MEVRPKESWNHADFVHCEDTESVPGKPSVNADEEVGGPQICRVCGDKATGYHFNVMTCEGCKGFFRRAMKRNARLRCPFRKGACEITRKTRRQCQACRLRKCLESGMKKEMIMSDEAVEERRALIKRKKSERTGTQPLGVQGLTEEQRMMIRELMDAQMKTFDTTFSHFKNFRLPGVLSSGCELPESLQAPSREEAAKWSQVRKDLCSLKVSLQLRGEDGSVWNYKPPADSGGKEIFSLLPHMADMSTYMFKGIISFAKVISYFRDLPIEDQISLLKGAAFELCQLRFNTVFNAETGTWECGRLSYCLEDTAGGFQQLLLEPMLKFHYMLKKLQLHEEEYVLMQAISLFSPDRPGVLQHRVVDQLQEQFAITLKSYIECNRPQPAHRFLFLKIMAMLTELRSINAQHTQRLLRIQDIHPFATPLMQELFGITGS
Chain of human Thyroid Receptor alpha (THRa1), THRA (gene 7067) (P10827 whole entry, looked up, the tested form may be a part): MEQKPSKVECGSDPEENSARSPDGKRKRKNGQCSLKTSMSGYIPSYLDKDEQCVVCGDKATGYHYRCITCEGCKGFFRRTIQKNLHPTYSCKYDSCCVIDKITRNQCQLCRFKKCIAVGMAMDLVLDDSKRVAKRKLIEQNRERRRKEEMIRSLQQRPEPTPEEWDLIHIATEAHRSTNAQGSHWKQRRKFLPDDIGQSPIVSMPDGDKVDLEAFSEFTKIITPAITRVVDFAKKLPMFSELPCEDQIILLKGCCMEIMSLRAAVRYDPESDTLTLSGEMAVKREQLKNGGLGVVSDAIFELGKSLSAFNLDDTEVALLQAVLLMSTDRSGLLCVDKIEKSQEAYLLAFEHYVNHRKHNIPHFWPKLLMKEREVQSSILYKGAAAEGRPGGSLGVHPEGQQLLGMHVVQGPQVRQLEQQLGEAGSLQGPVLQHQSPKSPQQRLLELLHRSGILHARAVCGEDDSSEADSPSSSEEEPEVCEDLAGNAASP
Chain of human RAR-related Orphan Receptor gamma (RORg), RORC (gene 6097) (P51449 whole entry, looked up, the tested form may be a part): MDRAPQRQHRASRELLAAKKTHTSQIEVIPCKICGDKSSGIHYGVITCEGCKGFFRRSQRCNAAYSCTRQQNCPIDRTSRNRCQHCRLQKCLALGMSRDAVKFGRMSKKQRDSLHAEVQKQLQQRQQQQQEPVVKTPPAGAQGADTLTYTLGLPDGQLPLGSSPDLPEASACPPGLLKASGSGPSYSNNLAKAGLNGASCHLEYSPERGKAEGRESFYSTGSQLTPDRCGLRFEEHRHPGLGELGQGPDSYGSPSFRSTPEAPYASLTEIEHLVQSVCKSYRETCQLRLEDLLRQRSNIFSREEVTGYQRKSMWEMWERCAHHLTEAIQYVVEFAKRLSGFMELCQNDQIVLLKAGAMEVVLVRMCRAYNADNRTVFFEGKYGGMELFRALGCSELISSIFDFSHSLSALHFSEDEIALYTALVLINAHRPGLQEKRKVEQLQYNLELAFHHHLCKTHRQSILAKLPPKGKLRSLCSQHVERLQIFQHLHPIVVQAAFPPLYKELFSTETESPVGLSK

For the compound `CCCCCC1=CCCC1=O`, the outcome in assay [1], in assay [2], in assay [3], in assay [4], in assay [7] and in assay [8] was inactive. Besides, the result in assay [9], in assay [10], in [11] and in assay [12] was inactive. Moreover, the AC50 in [5] was 35.4 µM (active); in assay [6], 11.4 µM (active); in [13], 20 µM (active).
Turning to `C=C(C)C(=O)OCCCCCCCCCCCC`, the result in assay [1], in assay [2], in assay [3], in assay [4], in [6] and in assay [14] was inactive. The compound was classed as inactive in assay [15], in assay [7], in assay [16], in [9], in assay [10] and in assay [11]. Moreover, the result in [12] and in [13] was inactive. In addition, the figures for the AC50 in assay [5] and in assay [8] were 122 µM (active) and 67.8 µM (active), respectively.
As to `CC1(C)CC(O)CC(C)(C)N1[O]`, the result in assay [1], in assay [2], in assay [3], in [4], in [5] and in [15] was inactive. In addition, the result in assay [7], in assay [10], in assay [11], in assay [12] and in assay [13] was inactive. Also, in assay [9], the AC50 was 0.0621 µM (active).
As to `O=C1CCCCCCCCCCCN1`, the outcome in assay [1], in [3], in assay [17], in [4], in [18] and in assay [9] was inactive. Besides, the result in [10], in [11], in [12] and in [13] was inactive. Moreover, the results for the AC50 in assay [6] and in [8] were 5.31 µM (active) and 33.8 µM (active), respectively.
As to `O=C(Oc1ccccc1)c1ccccc1C(=O)Oc1ccccc1`, the outcome in assay [1], in assay [2], in assay [3], in assay [4], in assay [6] and in [9] was inactive. Further, the outcome in assay [10], in assay [11] and in assay [12] was inactive. For the same compound, the AC50 was 47.6 µM (active) in assay [5] and 20 µM (active) in assay [13].
On to `CCC1(C)C(=O)N(Cl)C(=O)N1Cl` (stereo not given), for which the outcome in [1], in assay [3], in assay [17], in assay [4], in assay [5] and in assay [6] was inactive. In addition, the compound was classed as inactive in [14], in [8], in [9], in assay [10], in [11] and in [12]. The outcome in assay [13] was inactive.
As to `Nc1nc(N)nc(-c2ccccc2)n1`, the outcome in [1], in assay [2], in [17], in assay [4], in assay [5] and in assay [6] was inactive. The outcome in [14], in [15], in [7], in assay [8], in assay [16] and in assay [9] was inactive. The result in assay [10], in assay [11], in assay [12] and in assay [13] was inactive.
As for `CCNc1nc(NC(C)(C)C)nc(OC)n1`, the result in assay [1], in assay [3], in [17], in assay [19], in [20] and in assay [4] was inactive. For the same compound, the outcome in [5], in [18], in assay [7], in [8], in assay [16] and in assay [9] was inactive. Besides, the outcome in assay [10], in assay [11], in assay [12] and in assay [13] was inactive. In addition, the AC50 in [6] was 3.89 µM (active).
